Here are results for 40 compounds from PubChem BioAssay (NCI).

SMILES strings stand for the structures. The panel holds about 83,000 compounds, 20% with a hit somewhere; the sample as a whole holds those more often.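 48-hour exposure, single concentration, 96-well plates; percent growth endpoint where 0 means no net growth. Active: below 10.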 Values without a mark were called inactive. The source made the active and inactive calls.

The assay concerns PC-3 prostate. Briefly: NCI-60 one-dose screen, 48 h (100 = growth as untreated, 0 = no growth, -100 = all killed). The note with it: 10 µM unless noted. How it is done:
Growth inhibition of the PC-3 human tumor cell line is measured as a screen for anti-cancer activity. Cells are grown in 96 well plates and exposed to the test compound for 48 hours. Compounds are tested at a single concentration, which is 10^-5 M for most compounds. The reported endpoint is percent growth (GI% or GIPRCNT), where numbers from 0 - 100% represent growth inhibition, and numbers from -100% - 0 represent cell death. For example, a value of 40 represents 60% growth inhibition. A value of 0 means no net growth occurred over the course of the experiment. A value of -40 indicates 40% of cells at the beginning of the experiment died by the end of the experiment. A value of -100 means all cells are dead at the end of the experiment.
NCI-60 Human Tumor Cell Lines Screen was performed using the standard one-dose NCI protocol, which is described in more detail at https://dtp.cancer.gov/discovery_development/nci-60/default.htm.
Compounds with GIPRCNT values below 10 were considered active. Activity score was based on GIPRCNT using the following formula: […]
Score is 0 for GIPRCNT values of 100 or above, 50 for GIPRCNT values of 0, and 100 for GIPRCNT values of -100.
Turning to `O=C(N/N=C/c1ccc(Oc2ccccc2)cc1)c1cnn2c1NC(c1ccccc1)C2` (stereo not given), the growth was 46.7%.
Regarding `COc1cc(C=O)ccc1OC1OC(COC(C)=O)C(OC(C)=O)C(OC(C)=O)C1OC(C)=O` (stereo not given), the growth was 95.8%.
As for `Cc1cc2nc3c4ccc(Br)cc4n(CCN(C)C)c3nc2cc1C`, the figure is 12.8%.
With `CN[C@@H](C)C(=O)N[C@H]1CCS[C@H]2CC(C)(C)[C@@H](C(=O)N[C@H]3c4ccccc4C[C@H]3OCC#CC#CCO[C@@H]3Cc4ccccc4[C@@H]3NC(=O)[C@H]3N4C(=O)[C@@H](NC(=O)[C@H](C)NC)CCS[C@H]4CC3(C)C)N2C1=O` the figure was 102%; with `N#C/C(=C\c1ccc(C(F)(F)F)cc1)c1cc2ccccc2[nH]1`, 93.9%; with `CCCOc1ccc(/C=N/Nc2cc(C)nc3ccc(Br)cc23)cc1`, 87.6%.
With `O=C(Cc1ccc(/C=C/C(=O)c2ncc[nH]2)cc1)Nc1ccc(Cl)cc1` the figure was 39%; with `O=C(NO)c1ccc(-n2nc(-c3ccccc3)c3ccccc32)cc1`, 46.7%; with `C[C@H](c1nc2ccc(N)cc2[nH]1)[C@H]1CC[C@H]2[C@@H]3CCC4=CC(=O)CC[C@]4(C)[C@H]3CC[C@]12C`, 82.9%.
Consider `CCCOC(=O)N[C@H]1CCc2cc(OC)c(OC)c(OC)c2-c2ccc(SC)c(=O)cc21`, for which the growth is 29.5%.
Turning to `COc1ccc(CNCCN2C(=O)c3ccc4c5c(ccc(c35)C2=O)C(=O)N(CCNCc2ccc(OC)c(OC)c2OC)C4=O)c(OC)c1OC`, the growth was 0.0353% (active).
With `Cc1cc2nc3c4cccc(O)c4n(CCN(C)C)c3nc2cc1C` the figure was 35.6%; with `O=C1c2c(c3c4cccc(F)c4[nH]c3c3ccc4ccccc4c23)C(=O)N1O`, 32.5%; with `O=C1c2ccc3c4c(ccc(c24)C(=O)N1CCCNCc1ccccc1)C(=O)N(CCCNCc1ccccc1)C3=O`, -65.4% (active).
Turning to `CCc1c2c(nc3ccc(OCc4ccc(B(O)O)cc4)cc13)-c1cc3c(c(=O)n1C2)COC(=O)[C@]3(O)CC`, the growth is 24.4%.
As for `COc1ccc(/C=C/c2nc(Nc3ccc(S(=O)(=O)Nc4nc(C)cc(C)n4)cc3)c3ccccc3n2)cc1`, the figure is 77.5%; as for `Nc1c(C(=O)Nc2ccnc3ccccc23)sc2nc3c(cc12)CN(Cc1ccccc1)CC3`, 45.5%.
With `O=C(CSc1nc2ccccc2[nH]1)NCc1ccccc1` the figure was 98.8%; with `Cc1nc2ccc(Cl)cn2c1-c1nnc(SCc2ccc([N+](=O)[O-])cc2)o1`, 74%.
As for `NS(=O)(=O)c1ccc(CCn2c(SCC(=O)c3ccc(Cl)cc3)nc3ccccc3c2=O)cc1`, the growth is 98.2%.
On to `COC(=O)C1=C(C(=O)ON)[C@@H]2C=C[C@@]1([C@@H](Cc1ccccc1)Nc1ccccc1)O2`, for which the growth is 101%.
Turning to `CC(=O)OC[C@]12CC[C@@H](C(=O)CBr)[C@@H]1[C@H]1CC[C@@H]3[C@@]4(C)CC[C@H](OC(C)=O)C(C)(C)[C@@H]4CC[C@@]3(C)[C@]1(C)CC2`, the growth was 75.8%.
With `Brc1ccc2[nH]cc(-c3cncn3CCc3ccccc3)c2c1` the figure was 53.9%; with `COc1ccc(/C=C/c2nc(Nc3ccc(Cl)cc3)c3ccccc3n2)cc1`, 54.5%; with `N#Cc1c(NC(=O)NCc2ccccc2)sc2c1CCCC2`, 26.9%.
`O=C(Nc1ccccc1)Nc1ccc2cc3ccc(NC(=O)Nc4ccccc4)cc3nc2c1`: the growth was 51.5%.
Turning to `O=C(Nc1ccc(-c2ccc3c(c2)NC(=O)/C3=C\c2ccc[nH]2)cc1)NC1CC1`, the growth was 99.4%.
In the case of `N=C(N)c1ccc(OCCCCCCCCCCOc2ccc(C(=N)N)cc2)cc1`, the growth was -91.3% (active).
With `COc1cc(-c2csc(NC(=O)c3cc(F)cc(C(F)(F)F)c3)n2)cc(OC)c1OC`, the growth is 36%.
With `C#CCNC(=O)[C@H](Cc1ccccc1)NC(=O)[C@]12CC[C@@H](C(=C)C)[C@@H]1[C@H]1CC[C@@H]3[C@@]4(C)CCC(=O)C(C)(C)[C@@H]4CC[C@@]3(C)[C@]1(C)CC2` the figure was 33%; with `COc1ccc(-c2nc(S(=O)(=O)c3ccccc3)c(S(=O)CC(=O)N3CCC(C)CC3)o2)cc1` (stereo not given), 40.9%; with `COc1ccc(CCn2cncc2-c2c[nH]c3ccccc23)cc1`, 80.7%.
Regarding `Cc1ccc(C(=O)/C(=C/c2ccc([N+](=O)[O-])cc2)SCc2ccc(Cl)cc2)cc1`, the growth was 63.3%.
Take `COCCCN1CC(O)=C(c2nc(-c3ccc(C)cc3)cs2)C1=N`: the growth was 94.3%.
`C/C(=N\NC(=O)CSc1nc2ccccc2c(=O)n1Cc1ccc(S(N)(=O)=O)cc1)c1ccc(F)cc1`: the growth was 102%.
As for `Cc1nn(-c2ccccc2)c(Oc2c(Cl)cccc2Cl)c1/C=N/N=c1\sc2ccccc2n1C`, the figure is 44.1%; as for `O=C(CCN1CCCC1)Nc1ccc2c(NCCc3ccccc3)c3ccccc3nc2c1`, -36% (active); as for `O=C1Nc2ccccc2/C1=C\c1c(-c2ccccc2)nc2ccccn12`, 49.9%.
As for `c1ccc2c(-c3c[nH]c4ccccc34)c3c(cc2c1)[nH]c1ccccc13`, the figure is 69.9%.
As for `O=C(Cn1c(C(=O)c2ccccc2)nc2ccccc21)c1ccc(F)cc1`, the figure is 78.2%.
